Results published in PubChem BioAssay AID1851 (National Center for Advancing Translational Sciences (NCATS), 2009).
In all, about 16,000 compounds went through this assay and about 2,600 (16%) were called active. Roughly 20% stayed inconclusive and do not appear here. Not all results are given here. Values without a mark were called inactive. Calls come from the whole dose curve; as a rule, active = well fitted curve in the direction sought with a large enough effect; inconclusive = small, poorly fitted or top-dose-only effect, or effect the other way; inactive = no such curve, though single readings can be large or run the other way.

molecular target: Cytochrome P450 2D6 (Homo sapiens) (UniProt P10635); test: Cytochrome panel assay with activity outcomes; details: recombinant CYP, pro-luciferin dealkylation, luminescence, p450-cyp2d6; series mostly up to 57.1 µM
Sequence (P10635 whole entry, looked up): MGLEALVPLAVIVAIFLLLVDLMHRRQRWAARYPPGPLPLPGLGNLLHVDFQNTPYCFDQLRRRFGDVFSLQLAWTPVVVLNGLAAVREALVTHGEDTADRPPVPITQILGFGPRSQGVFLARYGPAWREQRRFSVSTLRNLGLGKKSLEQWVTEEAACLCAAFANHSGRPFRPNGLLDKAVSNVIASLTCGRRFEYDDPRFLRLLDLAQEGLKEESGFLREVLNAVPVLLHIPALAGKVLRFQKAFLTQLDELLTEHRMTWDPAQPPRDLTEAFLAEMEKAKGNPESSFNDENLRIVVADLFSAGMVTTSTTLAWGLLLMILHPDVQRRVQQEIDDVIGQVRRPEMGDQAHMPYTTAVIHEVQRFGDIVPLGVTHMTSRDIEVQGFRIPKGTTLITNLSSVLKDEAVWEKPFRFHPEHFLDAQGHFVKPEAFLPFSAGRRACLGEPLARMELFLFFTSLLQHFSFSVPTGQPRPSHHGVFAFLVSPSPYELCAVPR
% is set by controls: 0 for no effect and ±100 for the full control effect.

Q: How did the AC50 turn out when `CCOC(=O)c1cc(-c2ccccc2)sc1NC(=S)Nc1cc(C)ccn1` was run?
A: inactive

Q: `CNCCCCCCCCSc1nc(C(C)C)ccc1C(=O)c1cccs1` was tested. Which AC50 did it give?
A: 0.00631 µM (active)

Q: Which activity, negative = inhibition does the source give for `CC1(C)O[C@@H]2C[C@H]3[C@H]4C[C@H](F)C5=CC(=O)CC[C@]5(C)[C@@H]4[C@H](O)C[C@]3(C)[C@]2(C(=O)CO)O1` here?
A: 1.64% [at 25.6 µM]

Q: `CC(=O)Nc1ccc(-c2cc(-c3ccc(NC(C)=O)cc3)nc(-c3ccccc3)n2)cc1` was tested. Which AC50 did it give?
A: inactive

Q: With `Cc1ccc(-c2c(C#N)c(N)n(-c3ccccc3)c(=O)c2C#N)cc1` as the compound, how does the AC50 read?
A: inactive

Q: With `O=P(Cc1cc[n+]([O-])cc1)(c1ccccc1)c1ccccc1` as the compound, how does the AC50 read?
A: inactive

Q: Which AC50 does the source give for `O=C(Cc1ccccc1)N/N=C\c1ccc(Br)o1` here?
A: inactive

Q: `COC(=O)[C@H]1C[C@@H]1[C@H](NC(=O)OCc1ccccc1)c1ccccc1` was tested. Which AC50 did it give?
A: inactive

Q: With `Cc1cnc(CNc2ccnc(-c3ccccc3C)n2)cn1` as the compound, how does the AC50 read?
A: inactive

Q: `O=C(c1ccc(Oc2ccc(C(F)(F)F)cn2)cc1)N1CCN(c2ccccc2)CC1` was tested. Which AC50 did it give?
A: inactive

Q: With `COc1ccc(Sc2ccc(NC(=O)c3ccccc3Cl)cc2C#N)cc1` as the compound, how does the AC50 read?
A: inactive

Q: With `CCOC(=O)c1c(NC(C)=O)sc2c(OC)cccc12` as the compound, how does the AC50 read?
A: inactive

Q: `COc1ccc2[nH]cc(CCNc3ncncc3-c3ccccc3C(F)(F)F)c2c1` was tested. Which AC50 did it give?
A: 2 µM (active)

Q: `CC[N+](CC)(CC)CC(=O)Nc1c(C)cccc1C` was tested. Which AC50 did it give?
A: inactive

Q: `O=C(c1cc(C(F)(F)F)cc(C(F)(F)F)c1)N1CCC2(CC1)CN(Cc1ccncc1)C2` was tested. Which AC50 did it give?
A: inactive

Q: With `CCCc1cc2c(cc1NC(=O)c1ccccc1C)OCO2` as the compound, how does the AC50 read?
A: 8.91 µM (active)

Q: Which AC50 does the source give for `S=C(Nc1ccc2cn[nH]c2c1)Nc1ccc2cn[nH]c2c1` here?
A: 2 µM (active)

Q: With `CCn1cc(C(=O)NCC(=O)OC)c2cc(OC)c(OC)cc2c1=O` as the compound, how does the AC50 read?
A: inactive

Q: Which AC50 does the source give for `COCC(=O)N1CCC2(CCCN(Cc3ccccc3OC)C2)CC1` here?
A: inactive

Q: How did the AC50 turn out when `Cc1noc(C)c1CS(=O)(=O)c1ccc(Br)cc1` was run?
A: inactive

Q: How did the AC50 turn out when `CC(C)c1nnc(-c2ccc(Cl)cc2)c(N(C)C)n1` was run?
A: inactive

Q: How did the AC50 turn out when `CC(C)CN(CC(C)C)C1=N/C(=C\c2ccco2)C(=O)N1c1ccccc1` was run?
A: inactive

Q: With `O=C(Cc1ncc(C(F)(F)F)cc1Cl)Nc1cccc(Br)c1` as the compound, how does the AC50 read?
A: 0.398 µM (active)

Q: `CCc1c(C(=O)O)[nH]c2ccc(Br)cc12` was tested. Which AC50 did it give?
A: inactive

Q: How did the AC50 turn out when `O=c1c(-c2cccc(F)c2)nc2cncnc2n1-c1ccccc1` was run?
A: inactive

Q: How did the AC50 turn out when `Cc1ccc(C2/C(=C(/O)c3ccc(Cl)cc3)C(=O)C(=O)N2CC2CCCO2)o1` (stereo not given) was run?
A: inactive

Q: `O=C1CCCC=C1[C@H](CCc1ccccc1)OC(=O)c1ccc(Br)cc1` was tested. Which activity, negative = inhibition did it give?
A: -4.24% [at 11.4 µM]

Q: With `Cc1ccc2[nH]c3c(c2c1)CN(C(=O)CN1c2ccc(F)cc2CCC1C)CC3` (stereo not given) as the compound, how does the AC50 read?
A: inactive

Q: How did the AC50 turn out when `CCS(=O)(=O)N1CCC(C(=O)NCCCN2CCCC2)CC1` was run?
A: inactive

Q: How did the AC50 turn out when `Cc1nn(C(=O)c2ccco2)c(C)c1Sc1ccc(Br)cc1` was run?
A: inactive

Q: For `O=C(c1cnccn1)N1CCC[C@@]2(CCN(c3ncccn3)C2)C1`, which AC50 is on record?
A: inactive

Q: How did the AC50 turn out when `CC1(C)Oc2ccc(NC(=O)c3ccco3)cc2O1` was run?
A: inactive

Q: For `COc1ccc(Cl)cc1NC(=O)NCCCl`, which AC50 is on record?
A: inactive

Q: How did the AC50 turn out when `CCOC(=O)N1CCN(C(=O)c2cc(-c3ccc(F)cc3)[nH]c2C)CC1` was run?
A: inactive

Q: With `C=CC1=C[C@@H](O)C2OC2C12OCCCO2` (stereo not given in full) as the compound, how does the activity, negative = inhibition read?
A: -1.06% [at 11.4 µM]

Q: For `COC(=O)C(Cc1ccc(OC(=O)c2ccc(C(F)(F)F)cc2)cc1)N1Cc2ccccc2C1=O` (stereo not given), which AC50 is on record?
A: inactive

Q: How did the AC50 turn out when `O=c1onc(-c2cccs2)n1Cc1ccccc1` was run?
A: 11.2 µM (active)

Q: For `CC(=O)Nc1cc(S(=O)(=O)Nc2ccccc2)c(C)cc1C`, which AC50 is on record?
A: inactive

Q: `Cc1nnc(-c2cnn(-c3ccccc3)c2N)n1Cc1ccncc1` was tested. Which AC50 did it give?
A: inactive

Q: `Clc1cccc(Oc2cnc3ccccc3n2)c1` was tested. Which AC50 did it give?
A: inactive

Q: `Cc1ccc(C2CC2C(=O)NN)cc1` (stereo not given) was tested. Which AC50 did it give?
A: inactive

Q: For `CCC(C)NC(=O)C1CCN(C(=O)c2ccccc2)CC1` (stereo not given), which AC50 is on record?
A: inactive

Q: Which activity, negative = inhibition does the source give for `COC(=O)[C@@H]1CC[C@H](C)[C@@H](c2ccc(C)cc2)N1C(=O)c1ccc(/C=N\OCC[C@@H]2C=C[C@H](OC(C)=O)[C@H](COC(C)=O)O2)cc1` here?
A: 6.79% [at 11.4 µM]

Q: How did the AC50 turn out when `CCCCCCCCCCCCCCCC[N+](C)(C)CCN(Cc1ccc(OC)cc1)c1ncccn1` was run?
A: 12.6 µM (active)

Q: With `COCCNc1ncnc2ccc(-c3c(C)noc3C)cc12` as the compound, how does the AC50 read?
A: inactive

Q: How did the AC50 turn out when `O=c1c2ccccc2c(-c2ccccc2)nn1Cc1ccc(Cl)cc1` was run?
A: 11.2 µM (active)

Q: With `N#CC(c1ccccn1)(c1ncc(C(F)(F)F)cc1Cl)N1CCOCC1` (stereo not given) as the compound, how does the AC50 read?
A: inactive

Q: How did the AC50 turn out when `Nc1ccc(N2CCN(C(=O)c3ccco3)CC2)cc1` was run?
A: inactive

Q: Which AC50 does the source give for `NC(=O)Cn1c(=O)n(Cc2ccco2)c(=O)c2c3c(sc21)CCCCC3` here?
A: inactive

Q: Which AC50 does the source give for `CC(C)OC(=O)CN1CCN(C2c3ccccc3-c3ccccc32)CC1` here?
A: 0.251 µM (active)
